A selection: hits, their analogues and other compounds. The true share with any hit is near 1.8%.
beta cell repl = inducers of beta-cell replication in MIN6 cells | proliferation, % at 10 µM | MIN6 cells proliferation, ATPlite luminescence, 48 h; cells starved in 0.2% serum; 100% = growth in 10% serum | hit rate 0.29% among 330,000;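 active = compounds whose signal lies at least 3.5 SD above the mean of all wells on their plate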
VLA-4 inh = inhibition in a human VLA-4 binding assay; P13612; VLA-4 expressing cells, ligand binding flow cytometry; inhibition, % (about 7 µM as worked out from the volumes in the protocol); hit rate 0.2% among 330,000; AID 2557; in the data active = inhibition above about 50%
A3G deaminase = inhibitors of human APOBEC3G DNA deaminase; hit rate 0.28% among 330,000; recombinant A3G, ssDNA deamination FAM/TAMRA fluorescence; Q9HC16; AID 493012; inhibition, % at 20 µM;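 active = inhibition of at least 40% at 20 µM, with no more than 30% in the related APOBEC3A deaminase screen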
CendR NRP1 mod = NRP-1/CendR interaction modulation. O14786. FAM-RPARPAR peptide binding to NRP-1, fluorescence polarization. inhibition, % at 25 µM. hit rate 0.85% among 360,000. AID 602438;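 active = inhibition or corrected inhibition above about 18%, plus a signal ratio from 0.5 to 1.5, limit read from the data, passing the limit was not always enough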
APOBEC3A inh = human APOBEC3A DNA deaminase inhibition; inhibition, % at 20 µM; recombinant A3A, FAM/TAMRA ssDNA deamination fluorescence; P31941; hit rate 0.41% among 330,000;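 active = at least 40% inhibition at 20 µM here, with at most 30% in a related deaminase screen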
A3G conf = APOBEC3G (human) deaminase inhibition, confirmed | inhibition, % at 20 µM | shares compounds with A3G deaminase | hit rate 72% among 890 | AID 493152 | recombinant A3G ssDNA deaminase, UDG/FAM-TAMRA fluorescence;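 active = inhibition reaching a set limit in any replicate at 20 µM, the limit being 80% of the first screen's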
UDG ctr A3G = inhibits E. coli UDG, flagging false APOBEC3G inhibitors; shares compounds with A3G deaminase; UDG counterscreen, FAM/TAMRA oligo fluorescence; inhibition, % at 20 µM; 710 tested, under 10 active;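 active = compounds giving 40% or more inhibition at 20 µM in any one of the three replicates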;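 note: inhibitors lower the FAM signal released by uracil excision and alkaline cleavage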
Hits are given with their value.

`COCc1ccc(C(=O)N2CCCC(CNC(=O)c3ccc(F)cc3)C2)o1` (centres undefined) gave beta cell repl inactive, VLA-4 inh inactive, A3G deaminase inactive, CendR NRP1 mod inactive and APOBEC3A inh inactive.
Screening CCC1(C)CC(C(N)=S)CCO1 (centres undefined) returned beta cell repl inactive, VLA-4 inh inactive, A3G deaminase 56.5, CendR NRP1 mod inactive, APOBEC3A inh inactive, A3G conf 45.2 and UDG ctr A3G inactive.
Cc1ccccc1NC(=O)c1snc2c(=O)[nH]cnc12 was read as beta cell repl inactive, VLA-4 inh inactive, A3G deaminase inactive and APOBEC3A inh inactive.
`CN1CCN(c2ccc(NC(=O)CSc3nnnn3-c3ccccc3F)cc2)CC1` gave beta cell repl inactive, VLA-4 inh inactive, A3G deaminase inactive, CendR NRP1 mod inactive and APOBEC3A inh inactive.
`COc1ccccc1NS(=O)(=O)c1cc(NC(=O)c2ccc(Cl)nc2)ccc1N1CCCC1` gave beta cell repl inactive, VLA-4 inh inactive, A3G deaminase 65.7, CendR NRP1 mod inactive, APOBEC3A inh inactive, A3G conf 68.5 and UDG ctr A3G inactive.
For CC12CCC(C(=O)N(c3nccs3)C1=O)C2(C)C (centres undefined) the results were CendR NRP1 mod inactive.
For S=c1[nH]nc(-c2ccccc2)n1/N=C/c1cccs1 the results were beta cell repl inactive, VLA-4 inh inactive, A3G deaminase 44, CendR NRP1 mod inactive, APOBEC3A inh inactive, A3G conf 58 and UDG ctr A3G inactive.
Screening CCN(CC)CCn1c2ccccc2c2n[nH]c(=S)nc21 returned beta cell repl inactive, VLA-4 inh inactive, A3G deaminase 58, CendR NRP1 mod inactive, APOBEC3A inh inactive, A3G conf 78 and UDG ctr A3G inactive.
Screening c1ccc(SSc2ccccn2)nc1 returned beta cell repl inactive, VLA-4 inh inactive, A3G deaminase 64, CendR NRP1 mod inactive, APOBEC3A inh inactive, A3G conf 88 and UDG ctr A3G inactive.
`S=c1[nH]nc(-c2cc(-c3ccccc3)n[nH]2)n1/N=C/c1ccc(Cl)c(Cl)c1` gave beta cell repl inactive, VLA-4 inh inactive, A3G deaminase inactive, CendR NRP1 mod inactive and APOBEC3A inh inactive.
For CN1CCN(C(=O)c2sc(=S)n(-c3ccccc3)c2N)CC1 the results were beta cell repl inactive, VLA-4 inh inactive, A3G deaminase 66, CendR NRP1 mod inactive, APOBEC3A inh inactive, A3G conf 81 and UDG ctr A3G inactive.
For CCOC(=O)c1sc(=S)n(C)c1NC(=O)c1ccc(OC)cc1 the results were beta cell repl inactive, VLA-4 inh inactive, A3G deaminase 53, CendR NRP1 mod inactive, APOBEC3A inh inactive, A3G conf 59 and UDG ctr A3G inactive.
`O=C(Nc1ccc(Br)cc1)Nc1cnccn1` gave beta cell repl inactive, A3G deaminase inactive, CendR NRP1 mod inactive and APOBEC3A inh inactive.
`CC(O)CC(C(=O)NNc1ccccc1)C(=O)NNc1ccccc1` (centres undefined) gave beta cell repl inactive, VLA-4 inh inactive, A3G deaminase 44, CendR NRP1 mod inactive, APOBEC3A inh inactive, A3G conf inactive and UDG ctr A3G inactive.
Screening Cc1cccc(C)c1NC(=O)C1c2cccc[n+]2CC(=O)N1Cc1ccc2c(c1)OCO2 (centres undefined) returned beta cell repl inactive, VLA-4 inh inactive, A3G deaminase inactive, CendR NRP1 mod inactive and APOBEC3A inh inactive.
Cc1cccc(-n2ccnc2SCC(=O)Nc2nnc(C)s2)c1 was read as beta cell repl inactive, VLA-4 inh inactive, A3G deaminase 49, CendR NRP1 mod inactive, APOBEC3A inh inactive, A3G conf inactive and UDG ctr A3G inactive.
For S=c1[nH]nc(C2COc3ccccc3O2)o1 (centres undefined) the results were beta cell repl inactive, VLA-4 inh inactive, A3G deaminase inactive, CendR NRP1 mod inactive and APOBEC3A inh inactive.
Nc1cc(S(=O)(=O)Nc2ccccc2Cl)ccc1N1CCCCC1 was read as beta cell repl inactive, VLA-4 inh inactive, A3G deaminase 49.0, CendR NRP1 mod inactive, APOBEC3A inh inactive, A3G conf 47.2 and UDG ctr A3G inactive.
`S=c1[nH]nc(-c2ccco2)n1/N=C/c1cccs1` gave beta cell repl inactive, VLA-4 inh inactive, A3G deaminase 62, CendR NRP1 mod inactive, APOBEC3A inh inactive, A3G conf 81 and UDG ctr A3G inactive.
`CSc1ccccc1C(=O)Nc1ccccc1C(=O)NC(C)C` gave beta cell repl inactive, VLA-4 inh inactive, A3G deaminase inactive, CendR NRP1 mod inactive and APOBEC3A inh inactive.
Screening Cc1cc(C)c2c(=O)n(CC(=O)N3CCC(N4CCCCC4)CC3)sc2n1 returned beta cell repl inactive, VLA-4 inh inactive, A3G deaminase 49, CendR NRP1 mod inactive, APOBEC3A inh inactive, A3G conf 82 and UDG ctr A3G inactive.
For COc1cc(C2CC(=O)N3CN(c4ccccc4C)CSC3=C2C#N)cc(OC)c1OC (centres undefined) the results were beta cell repl inactive, VLA-4 inh inactive, A3G deaminase 48.8, APOBEC3A inh inactive and A3G conf 33.3.
For C[C@H]1CCC[C@]2(O[C@@H](CCO)C[C@@H](O)[C@@H]2O)O1 the results were beta cell repl inactive, VLA-4 inh inactive, A3G deaminase inactive, CendR NRP1 mod inactive and APOBEC3A inh inactive.
For CCOC(=O)C1CCCN(C(=O)Cn2sc3nc(C)cc(C)c3c2=O)C1 (centres undefined) the results were beta cell repl inactive, VLA-4 inh inactive, A3G deaminase 50, CendR NRP1 mod inactive, APOBEC3A inh inactive, A3G conf 78 and UDG ctr A3G inactive.
CCC(C)N(C(=O)COc1ccccc1C#N)C1CCS(=O)(=O)C1 (centres undefined) was read as beta cell repl inactive, VLA-4 inh inactive, A3G deaminase inactive, CendR NRP1 mod inactive and APOBEC3A inh inactive.
For COCCn1c(SCC(=O)N2CCCc3ccccc32)nc2c(c1=O)SC(C)C2 (centres undefined) the results were beta cell repl inactive, VLA-4 inh inactive, A3G deaminase 82, CendR NRP1 mod inactive, APOBEC3A inh inactive, A3G conf inactive and UDG ctr A3G inactive.
N=c1c2c(n(Cc3ccc(Cl)cc3)c3c1CCC3)CCC2 was read as beta cell repl inactive, VLA-4 inh inactive, A3G deaminase inactive, CendR NRP1 mod inactive and APOBEC3A inh inactive.
`Nc1ccc(N2CCCCC2)c(S(=O)(=O)Nc2ccccc2Cl)c1` gave beta cell repl inactive, VLA-4 inh inactive, A3G deaminase inactive, CendR NRP1 mod inactive and APOBEC3A inh inactive.

Source: PubChem
